From PubChem BioAssay
The list is not random: actives were taken first. Their share in the collection is about 11%.
Tau fibril ThT: blocks human tau fibril formation measured by thioflavin T; P10636; 2.1% of 270,000 active; Potency, µM (doses to about 57.4 µM), for the others: at the highest dose activity, negative = inhibition, actives largely listed as inhibitors; recombinant tau K18 P301L, heparin-induced fibrillization, ThT fluorescence; also: potency is read from the fitted curve at half-maximal effect; nearly all actives have a fitted effect of over 55% in size
Target sequence (P10636 561-689 P618L limits assumed): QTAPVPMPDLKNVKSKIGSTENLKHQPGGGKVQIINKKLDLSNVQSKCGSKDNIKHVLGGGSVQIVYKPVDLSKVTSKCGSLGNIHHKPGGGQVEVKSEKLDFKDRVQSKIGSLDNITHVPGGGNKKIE
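ThT emission at 510 nm, taken 1 hr after adding 30 uM dye, quantifies aggregates formed when 20 uM heparin acts on human tau K18 P301L for 6 hr at 37 C.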
Tau fluor cs: counter-screen for tau fibril formation inhibitors | Potency, µM (titrated, usually from 57.7 µM), without a hit: at the top dose activity change, negative = decrease | AID 1463 | tau K18 P301L (four-repeat tau fragment) Alexa594 fluorescence, heparin fibrillization | 0.93% of 280,000 active; also: potency is read from the fitted curve at half-maximal effect; nearly all actives have a fitted effect of over 55% in size
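Human K18 P301L tau (15 uM unlabeled plus 0.24 uM Alexa 594-labeled, final) in 100 mM sodium acetate pH 7 was mixed with compound and 20 uM heparin and incubated 6 hr at 37 C.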
Tau FP inhib: tau fibrillization inhibition (FP). P10636. K18 P301L tau heparin fibrillization, Alexa594 FP, 6 h. Potency, µM (doses to about 57.7 µM), for the others: at the highest dose activity, negative = inhibition, most hits filed as inhibitors. 0.39% of 280,000 active. AID 1468; also: potency is read from the fitted curve at half-maximal effect; nearly all actives have a fitted effect of over 55% in size
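Human tau K18 […] P301L fragment, 15 uM unlabeled plus 0.24 uM Alexa 594-labeled tau (final), with compound and 20 uM heparin in 100 mM sodium acetate pH 7; 6 hr at 37 C, then Alexa 594 FP read.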
G9a block: blocks human histone lysine methyltransferase G9a; Q96KQ7; Potency, µM (highest dose often 102 µM), without a hit: at the highest dose activity, negative = inhibition, most hits filed as inhibitors; G9a H3K9 monomethylation, AlphaScreen, 2 h; 8.8% of 350,000 active; AID 504332; also: potency is read from the fitted curve at half-maximal effect; nearly all actives have a fitted effect of over 75% in size
Target sequence (Q96KQ7 913-1193 limits assumed): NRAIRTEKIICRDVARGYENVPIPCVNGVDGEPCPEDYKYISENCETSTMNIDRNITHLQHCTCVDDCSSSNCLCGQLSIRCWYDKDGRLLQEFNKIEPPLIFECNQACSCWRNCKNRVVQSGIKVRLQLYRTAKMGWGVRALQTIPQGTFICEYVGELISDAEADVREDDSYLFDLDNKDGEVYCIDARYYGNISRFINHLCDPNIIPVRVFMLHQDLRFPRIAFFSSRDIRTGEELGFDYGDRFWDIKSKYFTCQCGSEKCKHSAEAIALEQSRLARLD
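Compounds were preincubated with 20 nM G9a for 15 min, after which biotinylated H3K9 peptide (500 nM) and SAM (20 uM) started a 2 h room-temperature reaction. Monomethylated product was quantified by antibody-based AlphaScreen chemiluminescence.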
FBPA coupling cs: counter-screen for Giardia aldolase inhibitors: coupling enzyme system | 0.67% of 290,000 active | activity change, negative = inhibition, % at 58.2 µM, hits read low | coupling enzyme system counterscreen, AmpLite Red fluorescence; in the data active = activity change below about -30%
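Activity here indicates interference with the coupling reaction, not aldolase inhibition. Compounds at 57.5 uM final met coupling enzymes for 10 min at RT; substrate and AmpLite Red detection followed, with a 525/598 nm fluorescence read after 20 min.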
Sfp PPTase inh: blocks B. subtilis Sfp PPTase activity; Biochemical Sfp PPTase activity, qHTS; Potency, µM, inactives show largest response in the series, negative = inhibition, actives largely listed as inhibitors; Q9F4F7; 3.5% of 310,000 active;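 also: the enzyme is Sfp with the accession as filed and its product quenches rhodamine fluorescence; potency is read from the fitted curve at half-maximal effect; 0% = enzyme reaction without inhibitor and -100% = no enzyme wells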
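Fluorescence-quenching assay with 15 nM Sfp, 5 uM rhodamine-CoA and 12.5 uM BHQ-2-labelled ybbR peptide in pH 7.6 Hepes/MgCl2 buffer. Enzyme was pre-incubated with compound for 15 min at room temperature. Rate was taken from the 30-min fluorescence change (525/598 nm).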
* marks the source's active call; other numbers are inactive results; ? = inconclusive; . = not tested or not shown; [ ] = dose if it differs, or a comment. Unless noted, calls follow the shape of the dose curve; as a rule, active = well fitted curve in the direction sought with a large enough effect; inconclusive = small, poorly fitted or top-dose-only effect, or another doubt; inactive = no such curve, though single readings can be large; an effect the other way counts as inactive or inconclusive. Unless noted, % is scaled to controls: 0 for no effect and ±100 for the full control effect.

SMILES	Tau fibril ThT	Tau fluor cs	Tau FP inhib	G9a block	FBPA coupling cs	Sfp PPTase inh
O=C(O)c1ccc(N2CC3CC(C2)c2cccc(=O)n2C3)c(NC(=S)Nc2ccc(Br)cc2)c1 (centres undefined)	3%	?	-8%	32µM*	-3	56µM*
COc1ccc(CNc2ncnc3c2[nH]c2cc(OC)c(OC)cc23)cc1	?	10µM*[quencher]	?	-9%[59 µM]	1	-23%
COc1ccc(C2NC(=O)CS2)cc1 (centres undefined)	-8%	5%	-6%	-12%[59 µM]	2	-9%
CCCCCn1c(CN2CC(C)OC(C)C2)nc2c1c(=O)n(C)c(=O)n2C (centres undefined)	-2%	-1%	-6%	40µM*	0	25%
C/C(CC(=O)NC1CCCCC1)=N\NC(=O)c1ccccn1	-10%	-13%	-7%	.	-3	89µM*
O=C(c1ccc(F)cc1)N1CCN(c2cc(N3CCCCC3)c(F)cc2[N+](=O)[O-])CC1	?	-11%	4%	18µM*	0	0%
Cc1cccc(/C=N/c2sc3c(c2C(=O)OC(C)(C)C)CCN(C)C3)c1O	?	-13%	1%	?	-4	0%
Cc1ccc(S(=O)(=O)N(C#N)c2nc(C)cc(C)n2)cc1	0%	-3%	1%	45µM*	-2	5%
CC1=C(C#N)C(=O)NC(=O)/C1=C\c1ccc(-c2cc(C)c(C)cc2[N+](=O)[O-])o1	25µM*	?	?	10µM*	1	50µM*
Cc1ccc(OCC(=O)NCCCNC(=O)COc2ccc(C)cc2)cc1	.	.	.	35µM*	-1	0%
CCOC(=O)/C(C#N)=C1/C=CN(Cc2ccccc2)C=N1	1%	1%	2%	19%	2	5%
CCNC(=S)Nc1ccc(C)c(S(=O)(=O)Nc2ccccc2OC)c1	-2%	-24%	-12%	.	-3	3%
O=C(CN1CCN(S(=O)(=O)c2ccc(F)c(Cl)c2)CC1)N1CCOCC1	.	.	.	1.1µM*	.	.
CS(=O)(=O)c1ncc(Cl)c(C(=O)Nc2ccc3ccccc3c2)n1	?	6%	-10%	10µM*	-1	13µM*
Cc1cccc2cccnc12	.	.	.	0%[0.501 µM]	.	.
CC1(C)CC(N=c2cc(-c3ccccc3)oc3ccc(Cl)cc23)CC(C)(C)N1	?	-23%	7%	71µM*	4	-30%
Cc1cc2c(cc3c(SCC(=O)Nc4cccc(Cl)c4C)nnc(C)n32)o1	?	-16%	-7%	?	.	.
OC(COCc1cccs1)CN1CCCCCC1 (centres undefined)	-20%	-10%	-3%	?	2	-8%
O=C(N/N=C/c1cccc2ccccc12)c1cccs1	.	.	.	48%	-4	-13%
NC(=O)C1(N2CCCCC2)CCN(C(=O)Nc2ccc(Cl)c(Cl)c2)CC1	-11%	-20%	-8%	0%[59 µM]	.	.
Nc1ccc2nc[nH]c2c1	?	-9%	-1%	50µM*	-41*	-20%
NCCC(=O)NCCc1cnc[nH]1	-6%	-7%	-13%	-1%[59 µM]	-1	-4%
CC(C)c1ccc(/C=N/NC(=O)c2nnn(-c3nonc3N)c2CSC2=NCCS2)cc1	-5%	-25%	?	8%[59 µM]	-1	10%
CCOc1cccc(CNc2ccc(O)cc2)c1OCc1ccc(Cl)cc1Cl	28µM*	?	28µM*	2.5µM*	-50*	14µM*
CO[C@]12CC(COC(=O)c3cncc(Br)c3)CN(C)[C@@H]1Cc1cn(C)c3cccc2c13 (some centres undefined)	-7%	-8%	2%	-33%[2.33 µM]	0	12%
SMILES	Tau fibril ThT	Tau fluor cs	Tau FP inhib	G9a block	FBPA coupling cs	Sfp PPTase inh
O=C(O)c1ccccc1C(=O)N1CCN(Cc2ccc3c(c2)OCO3)CC1	.	.	.	4%	3	11%
Cc1ccc(C(=O)O/N=C(\N)c2ccccn2)c(Cl)c1	.	.	.	.	-1	14%
O=C(NC1(C(F)(F)F)NC(=O)N(CCc2ccccc2)C1=O)c1ccccc1Cl (centres undefined)	-7%	-17%	-6%	2%[59 µM]	.	.
CC/C(C)=N/NS(=O)(=O)c1ccc(C)c([N+](=O)[O-])c1	-5%	-5%	2%	?	0	?
Cc1ccc(C(=O)C2=C(O)C(=O)N(c3ncccn3)C2c2ccc(Cl)cc2)o1 (centres undefined)	-10%	-3%	-1%	10µM*	4	-16%
CCN1C(=O)/C(=C\C(=O)c2cccs2)c2cc(Br)ccc21	?	-16%	-6%	?	-1	20µM*
Cn1c(=O)n(C)c2cc(N3CCCCC3)c(NC(=O)c3ccccc3)cc21	.	.	.	19%	.	0%
CCOc1ccc(NC(=O)CN(C)C(=O)c2c(-c3ccccc3Cl)noc2C)cc1OCC	.	.	.	-35%	.	.
O=C(Nc1ccc(S(=O)(=O)Nc2cnc3ccccc3n2)cc1)c1ccc(Br)o1	-13%	3%	2%	45µM*	11	17%
CCOC(=O)C1CCN(C(=O)c2cccc(NS(=O)(=O)c3ccc(F)c(F)c3)c2)CC1	3%	-8%	0%	50µM*	1	?
CCOC(=O)c1sc(=S)n(C)c1NC(=O)c1ccc(F)cc1	?	-21%	?	2µM*	1	25µM*
CC(=O)N1c2ccccc2CC1C(=O)N1CCN(c2cc(Cl)ccc2C)CC1 (centres undefined)	-16%	-10%	11%	-2%[12.7 µM]	.	.
COc1ccc(NC(=S)NCCCN2CCCC2)cc1Cl	-9%	-17%	9%	18µM*	1	20µM*
CCOC(=O)c1nnn(-c2ccccc2C#N)c1C	0%	1%	-3%	-9%[12.7 µM]	1	3%
NC(=O)c1ccccc1NC(=O)Nc1cccc2ccccc12	-4%	-6%	6%	-5%	0	17%
CC(=O)Nc1ccc(N=NC2C(=O)N(C(N)=S)N=C2C)cc1 (centres undefined)	.	.	.	79µM*	-1	?
O=C(CSc1ncn[nH]1)N1N=C2/C(=C/c3ccco3)CCCC2C1c1ccco1 (centres undefined)	-12%	-16%	-4%	50µM*	2	-20%
O=C1CC(N2CCSCC2)C(=O)N1c1cccc(Cl)c1 (centres undefined)	-15%	-11%	-2%	-20%[59 µM]	-1	19%
CN1CCC(=NNc2ncnc3sc4c(c23)CCCC4)CC1	?	-19%	-10%	-6%[59 µM]	-5	10µM*
CCOc1ccc(S(=O)(=O)N2CCN(Cc3ccccc3)CC2)cc1	.	.	.	.	1	14%
COc1ccc(Cn2nnnc2C(c2ccccn2)N2CCN(c3cc(Cl)ccc3C)CC2)cc1 (centres undefined)	-12%	-14%	1%	22µM*	-3	2%
COCCN(Cc1nc2ccccc2c(=O)[nH]1)C(=O)c1cccc(S(=O)(=O)N2CCCC2)c1	.	.	.	19%[12.7 µM]	.	.
